From PubChem BioAssay
For part of these data: Measured potencies and affinities stand elsewhere. Calls of active or inactive are those of the source. Unless noted, how the calls were made is not given here.

Assays:
[1] = antimalarial activity against Dd2 strain (AID 2302;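 active means growth inhibition above 50% at the single 2 µM test dose, taken to imply half-maximal potency below 2 µM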;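 further: 0% = DMSO untreated growth and 100% = chloroquine plus artemisinin killed control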); details: P. falciparum Dd2 in RBCs, LDH growth readout, 72 h; at 2 µM; stronger effect = higher value
[2] = human hepatoma cell viability loss – ATP luminescence, cytotoxicity control for P. falciparum antimalarial project, primary screen (AID 2303;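 active means inhibition above 50%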;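 further: 0% = DMSO wells and 100% = digitonin-killed cells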); details: HepG2 viability, 24-48 h, at 10 µM, stronger effect = higher value
[3] = biological target: L-lactate dehydrogenase (Plasmodium falciparum (isolate CDC / Honduras)) (UniProt Q27743); assay: PfLDH activity inhibition – cell lysate, 3D7 strain, counter-screen for P. falciparum growth inhibition project (AID 2304);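 further: 0% = vehicle and 100% = reference inhibitor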; details: P. falciparum 3D7 crude extract, LDH APAD/NBT absorbance; at 2 µM; stronger effect = higher value
Chain of L-lactate dehydrogenase (Plasmodium falciparum (isolate CDC / Honduras)) (Q27743 whole entry, looked up): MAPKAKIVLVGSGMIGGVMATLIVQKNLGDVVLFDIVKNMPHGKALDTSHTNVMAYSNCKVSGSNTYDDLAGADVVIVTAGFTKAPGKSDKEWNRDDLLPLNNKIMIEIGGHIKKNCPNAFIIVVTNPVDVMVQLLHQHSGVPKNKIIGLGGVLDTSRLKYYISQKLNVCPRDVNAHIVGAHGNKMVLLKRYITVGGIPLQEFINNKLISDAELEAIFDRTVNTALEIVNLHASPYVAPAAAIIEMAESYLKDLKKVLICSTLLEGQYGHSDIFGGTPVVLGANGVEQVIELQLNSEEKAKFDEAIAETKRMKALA

[4] = inhibition of 3D7 malaria parasite growth – strain 3D7 (AID 2306);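 further: 0% = DMSO wells and 100% = chloroquine plus artemisinin control wells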; details: P. falciparum 3D7 erythrocytic growth, LDH absorbance, 72 h; at 2 µM; stronger effect = higher value
[5] = biological target: Calcium-dependent protein kinase 1 (Plasmodium falciparum (isolate 3D7)) (UniProt P62344); assay: PfCDPK1 kinase inhibitors, biochemical, TCAMS library (AID 1159585; cut-off not given, nearly all actives have IC50 up to about 0.98 µM;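 further: inhibitors leave more ATP so luminescence rises with inhibition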); details: recombinant PfCDPK1, Kinase-Glo ATP depletion luminescence
Chain of Calcium-dependent protein kinase 1 (Plasmodium falciparum (isolate 3D7)) (P62344 whole entry, looked up): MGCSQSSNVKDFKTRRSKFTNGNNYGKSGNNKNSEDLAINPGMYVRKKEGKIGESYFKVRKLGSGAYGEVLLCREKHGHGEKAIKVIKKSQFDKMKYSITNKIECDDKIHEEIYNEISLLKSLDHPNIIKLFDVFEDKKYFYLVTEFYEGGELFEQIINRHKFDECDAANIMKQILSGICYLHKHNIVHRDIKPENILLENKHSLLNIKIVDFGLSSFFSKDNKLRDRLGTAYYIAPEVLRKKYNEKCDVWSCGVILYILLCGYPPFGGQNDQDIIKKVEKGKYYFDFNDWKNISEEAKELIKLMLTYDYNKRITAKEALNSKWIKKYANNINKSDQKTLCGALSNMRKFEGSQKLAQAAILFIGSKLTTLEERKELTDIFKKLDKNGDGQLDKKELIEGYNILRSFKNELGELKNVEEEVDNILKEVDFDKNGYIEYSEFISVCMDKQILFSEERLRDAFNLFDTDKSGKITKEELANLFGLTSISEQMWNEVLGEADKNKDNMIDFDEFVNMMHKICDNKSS

[6] = biological target: Plasmodium falciparum protein kinase 6 (PK6, PF3D7_1337100) (UniProt Q8IDW1); assay: PfPK6 kinase inhibitors, biochemical, TCAMS library (AID 1159586); details: recombinant PfPK6, Kinase-Glo ATP depletion luminescence
Chain of Plasmodium falciparum protein kinase 6 (PK6, PF3D7_1337100) (Q8IDW1 1-305): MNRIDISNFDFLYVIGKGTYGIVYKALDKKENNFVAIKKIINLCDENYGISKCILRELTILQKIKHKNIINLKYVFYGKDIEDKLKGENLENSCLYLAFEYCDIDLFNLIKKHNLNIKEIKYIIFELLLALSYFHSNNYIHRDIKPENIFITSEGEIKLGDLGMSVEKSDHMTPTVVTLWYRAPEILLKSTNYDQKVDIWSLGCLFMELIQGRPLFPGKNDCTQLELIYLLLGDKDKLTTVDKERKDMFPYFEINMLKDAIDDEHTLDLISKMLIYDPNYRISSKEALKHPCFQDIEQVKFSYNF

[7] = biological target: Protein kinase 7 (PK7), Plasmodium falciparum 3D7 (PF3D7_0213400) (UniProt Q7YTF7); assay: inhibition of Plasmodium PK7 catalytic activity – biochemical, TCAMS antimalarial set, Kinase-Glo luminescence (AID 1159587); details: recombinant PfPK7, Kinase-Glo ATP depletion luminescence
Chain of Protein kinase 7 (PK7), Plasmodium falciparum 3D7 (PF3D7_0213400) (Q7YTF7 1-343): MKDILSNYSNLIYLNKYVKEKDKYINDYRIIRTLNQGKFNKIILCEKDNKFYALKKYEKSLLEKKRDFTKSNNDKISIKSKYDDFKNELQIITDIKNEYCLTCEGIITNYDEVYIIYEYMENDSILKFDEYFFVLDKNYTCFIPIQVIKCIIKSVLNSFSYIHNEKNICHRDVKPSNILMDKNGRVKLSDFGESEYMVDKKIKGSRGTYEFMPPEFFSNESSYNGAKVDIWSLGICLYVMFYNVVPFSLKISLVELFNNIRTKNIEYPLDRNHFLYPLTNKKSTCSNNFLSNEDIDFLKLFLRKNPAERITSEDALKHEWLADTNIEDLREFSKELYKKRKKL

[8] = biological target: Calcium-dependent protein kinase 4 (Plasmodium falciparum (isolate 3D7)) (UniProt Q8IBS5); assay: PfCDPK4 kinase inhibitors, biochemical, TCAMS library (AID 1159588; cut-off not given, nearly all actives have IC50 up to about 0.91 µM); details: recombinant PfCDPK4, Kinase-Glo ATP depletion luminescence
Chain of Calcium-dependent protein kinase 4 (Plasmodium falciparum (isolate 3D7)) (Q8IBS5 whole entry, looked up): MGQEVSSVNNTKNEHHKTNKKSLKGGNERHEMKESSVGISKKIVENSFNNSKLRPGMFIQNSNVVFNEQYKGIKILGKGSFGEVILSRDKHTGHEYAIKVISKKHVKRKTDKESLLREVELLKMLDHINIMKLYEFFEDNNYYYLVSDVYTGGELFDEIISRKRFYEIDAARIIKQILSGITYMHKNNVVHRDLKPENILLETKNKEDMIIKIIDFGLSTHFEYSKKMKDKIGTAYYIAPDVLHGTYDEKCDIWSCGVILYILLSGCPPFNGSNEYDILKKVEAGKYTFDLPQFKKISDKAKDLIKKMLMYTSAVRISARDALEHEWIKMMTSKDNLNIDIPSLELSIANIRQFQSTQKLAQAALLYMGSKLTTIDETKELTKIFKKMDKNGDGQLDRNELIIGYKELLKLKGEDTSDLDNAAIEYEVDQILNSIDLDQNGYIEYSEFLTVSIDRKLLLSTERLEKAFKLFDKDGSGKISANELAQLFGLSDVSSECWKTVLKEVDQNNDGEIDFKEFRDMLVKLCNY

O=C(/C=C/c1ccccc1Cl)NC1CCC(CN2CCC(c3c[nH]c4ccncc34)CC2)CC1 (configuration not stated)
active: growth inhibition [1] 100% | growth inhibition [4] 100%
inactive: inhibition [2] 19% | inhibition [3] -2% | outcome [5] | outcome [6] | outcome [7] | outcome [8]

CCc1ccc(-c2cnc(N)c3cc(-c4ccnc(N)n4)ccc23)cc1
inactive: inhibition [2] 37% | inhibition [3] 0% | outcome [5] | outcome [6] | outcome [7] | outcome [8]
active: growth inhibition [1] 70% | growth inhibition [4] 92%

CCN(CC)CCN(Cc1ccc(-c2ccc(C(F)(F)F)cc2)cc1)C(=O)Cn1c(CCc2c(F)cccc2F)nc(=O)c2ccccc21
inactive: inhibition [2] 36% | inhibition [3] -3% | outcome [5] | outcome [6] | outcome [7] | outcome [8]
active: growth inhibition [1] 61% | growth inhibition [4] 102%

COc1c(C2CCN(CCCCNC(=O)C=Cc3cc4cc(Cl)ccc4o3)CC2)ccc2c1CCCC2
inactive: growth inhibition [1] 19% | inhibition [2] 33% | inhibition [3] 2% | outcome [5] | outcome [6] | outcome [7] | outcome [8]
active: growth inhibition [4] 87%

O=C(C=Cc1ccc(F)cc1)N1CCN(S(=O)(=O)c2ccc(Cl)cc2)CC1
active: growth inhibition [1] 93% | growth inhibition [4] 91%
inactive: inhibition [2] 10% | inhibition [3] -2% | outcome [5] | outcome [6] | outcome [7] | outcome [8]

O=C(/C=C/c1ccc(Cl)c(Cl)c1)NCCCCCCN1CCN(C(=O)Nc2ccc(F)c(Cl)c2)CC1
inactive: growth inhibition [1] 2% | inhibition [2] 40% | inhibition [3] -7% | outcome [5] | outcome [6] | outcome [7] | outcome [8]
active: growth inhibition [4] 86%

CCCc1cc(NCC)nc(Nc2ccc(F)cc2)n1
inactive: growth inhibition [1] 36% | inhibition [2] 16% | inhibition [3] -1% | outcome [5] | outcome [6] | outcome [7] | outcome [8]
active: growth inhibition [4] 86%

CCCNCc1ccc(-c2ccc(CN(Cc3ccc4c(c3)OCO4)C(=O)Cc3cccnc3)cc2)nc1
active: growth inhibition [1] 53% | growth inhibition [4] 94%
inactive: inhibition [2] 16% | inhibition [3] 5% | outcome [5] | outcome [6] | outcome [7] | outcome [8]

O=C(Nc1ccnc2ccccc12)NC1CCN(Cc2ccccc2)CC1
inactive: growth inhibition [1] 43% | inhibition [2] 18% | inhibition [3] 5% | outcome [5] | outcome [6] | outcome [7] | outcome [8]
active: growth inhibition [4] 96%

CC1(C)CCCN(C(=O)c2cccc(-n3nc(-c4ccc(Cl)cc4)cc3N)c2)C1
active: growth inhibition [1] 98% | growth inhibition [4] 101%
inactive: inhibition [2] 13% | inhibition [3] -2% | outcome [5] | outcome [6] | outcome [7] | outcome [8]

Cc1cc(N2CCC(NS(=O)(=O)c3ccccc3)CC2)nc(Nc2cccc(C#N)c2)n1
active: inhibition [2] 52% | growth inhibition [4] 93%
inactive: growth inhibition [1] 29% | inhibition [3] 3% | outcome [5] | outcome [6] | outcome [7] | outcome [8]

Cc1[nH]c(C)c(-c2ccc(-c3ccc(F)cc3)cc2)c(=O)c1Br
inactive: inhibition [2] 12% | inhibition [3] 2% | outcome [5] | outcome [6] | outcome [7] | outcome [8]
active: growth inhibition [1] 52% | growth inhibition [4] 94%

CC(C)COc1ccc(Cl)cc1Cc1ccc(-c2nc3ccc(N4CCN(C)CC4)cc3[nH]2)o1
inactive: growth inhibition [1] 41% | inhibition [2] 6% | inhibition [3] 0% | outcome [5] | outcome [6] | outcome [7] | outcome [8]
active: growth inhibition [4] 102%

O=C1CCCN1CCCNCc1ccc(-c2cccc(-c3nc4ccc(C(F)(F)F)cc4[nH]3)c2)cc1
inactive: inhibition [2] 14% | inhibition [3] 2% | outcome [5] | outcome [6] | outcome [7] | outcome [8]
active: growth inhibition [1] 98% | growth inhibition [4] 100%

CCNc1cc(C(=O)N[C@@H](Cc2ccccc2)[C@H](O)CNC(CC)c2cccc(Cl)c2)cc(N2CCCC2=O)c1 (some centres not stated)
inactive: inhibition [2] 12% | inhibition [3] -1% | outcome [5] | outcome [6] | outcome [7] | outcome [8]
active: growth inhibition [1] 99% | growth inhibition [4] 97%

Cc1cc(C)n(-c2nc(Nc3cccc(C(F)(F)F)c3)nc(-n3nc(C)cc3C)n2)n1
active: growth inhibition [1] 88% | growth inhibition [4] 99%
inactive: inhibition [2] -8% | inhibition [3] -6% | outcome [5] | outcome [6] | outcome [7] | outcome [8]

N=C(N)c1ccc(NC(=O)Cc2nc3ccc(C(=N)N)cc3[nH]2)cc1
inactive: inhibition [2] 4% | inhibition [3] 2% | outcome [5] | outcome [6] | outcome [7] | outcome [8]
active: growth inhibition [1] 81% | growth inhibition [4] 87%

O=C(Nc1nc2cc(S(=O)(=O)NCc3ccc(Cl)c(Cl)c3)ccc2n1CCCn1ccnc1)c1ccc(Cl)cc1
inactive: growth inhibition [1] 44% | inhibition [2] -12% | inhibition [3] 4% | outcome [5] | outcome [6] | outcome [7] | outcome [8]
active: growth inhibition [4] 101%

COc1ccc(Nc2nccc(N3CCC(NC(=O)Nc4cc(C)ccc4C)C3)n2)cc1 (configuration not stated)
inactive: growth inhibition [1] 37% | inhibition [2] 10% | inhibition [3] -8% | outcome [5] | outcome [6] | outcome [7] | outcome [8]
active: growth inhibition [4] 91%

COc1ccc(CNCc2ccc(-c3cccc(-c4nc5ccc(C(F)(F)F)cc5[nH]4)c3)cc2)cc1
inactive: inhibition [3] -8% | outcome [5] | outcome [6] | outcome [7] | outcome [8]
active: growth inhibition [1] 100% | inhibition [2] 59% | growth inhibition [4] 102%

Cc1cccc(Cn2nc(-c3ccccc3)c(N3CCCCC3)cc2=O)c1
inactive: growth inhibition [1] -2% | inhibition [2] 29% | inhibition [3] 0% | outcome [5] | outcome [6] | outcome [7] | outcome [8]
active: growth inhibition [4] 98%

CCOC(=O)c1ccc(NC(=O)Nc2cccc(-c3ccc(-c4nc5ccc(C(F)(F)F)cc5[nH]4)cc3)c2)cc1
active: growth inhibition [1] 99% | inhibition [2] 62% | growth inhibition [4] 101%
inactive: inhibition [3] -4% | outcome [5] | outcome [6] | outcome [7] | outcome [8]

COc1ccc(CCNCCCCCNCCCc2ccc(Cl)cc2)cc1OC
inactive: growth inhibition [1] 2% | inhibition [2] 24% | inhibition [3] 2% | outcome [5] | outcome [6] | outcome [7] | outcome [8]
active: growth inhibition [4] 101%

COc1cc(C=NNc2cc(C)nc3c(OC)cccc23)cc(OC)c1OC
inactive: growth inhibition [1] 49% | inhibition [2] 2% | inhibition [3] 0% | outcome [5] | outcome [6] | outcome [7] | outcome [8]
active: growth inhibition [4] 94%

Cc1ccc(CCC(C)NCC(O)c2cccc(C(F)(F)F)c2)cc1 (configuration not stated)
active: growth inhibition [1] 98% | growth inhibition [4] 99%
inactive: inhibition [2] -17% | inhibition [3] 4% | outcome [5] | outcome [6] | outcome [7] | outcome [8]

CN(CCCc1c[nH]c2ccccc12)CC1CCN(C(=O)/C=C/c2ccc(Cl)c(Cl)c2)CC1
inactive: growth inhibition [1] 25% | inhibition [2] 37% | inhibition [3] -1% | outcome [5] | outcome [6] | outcome [7] | outcome [8]
active: growth inhibition [4] 99%

Oc1ccc(CCNc2nc(NCCCOc3cc(CN4CCCCC4)ccc3F)nc(N3CCNCC3)n2)cc1
inactive: growth inhibition [1] -3% | inhibition [2] 30% | inhibition [3] -1% | outcome [5] | outcome [6] | outcome [7] | outcome [8]
active: growth inhibition [4] 101%

CCN(CC)C(=NCCCCCCCCN=C(/N=C(/N)Nc1ccc(Cl)cc1)N(CC)CC)/N=C(/N)Nc1ccc(Cl)cc1
active: growth inhibition [1] 94% | growth inhibition [4] 99%
inactive: inhibition [2] 10% | inhibition [3] -3% | outcome [5] | outcome [6] | outcome [7] | outcome [8]

Cc1cccc2[nH]c(-c3cccc(-c4cccc(CNCc5ccccc5)c4)c3)nc12
active: growth inhibition [1] 56% | growth inhibition [4] 101%
inactive: inhibition [2] 3% | inhibition [3] -1% | outcome [5] | outcome [6] | outcome [7] | outcome [8]

O=C(Nc1ccccc1Cc1ccccc1)c1ccccc1C(F)(F)F
inactive: inhibition [2] 0% | inhibition [3] 3% | outcome [5] | outcome [6] | outcome [7] | outcome [8]
active: growth inhibition [1] 85% | growth inhibition [4] 99%

N#Cc1cncc(-c2nc3c(N4CCC(Cc5ccccc5)CC4)cccc3n2C2CCNC2)c1 (configuration not stated)
inactive: growth inhibition [1] 7% | inhibition [2] 5% | inhibition [3] -1% | outcome [5] | outcome [6] | outcome [7] | outcome [8]
active: growth inhibition [4] 88%

COc1ccc(CNC2CCCC2)cc1-c1ccc(S(=O)(=O)NCCN2CCCC2)s1
inactive: growth inhibition [1] 17% | inhibition [2] 17% | inhibition [3] -3% | outcome [5] | outcome [6] | outcome [7] | outcome [8]
active: growth inhibition [4] 96%

O=C1COc2ccc(CNC3CCC(O)(CCc4ccnc5cc6c(cc45)OCCO6)CC3)nc2N1 (configuration not stated)
inactive: growth inhibition [1] -1% | inhibition [2] -5% | inhibition [3] -6% | outcome [5] | outcome [6] | outcome [7] | outcome [8]
active: growth inhibition [4] 92%

O=C(NCC1CC1)C1CCN(C(c2ccccc2)c2ccc(Cl)c(Cl)c2)CC1 (configuration not stated)
inactive: inhibition [2] 7% | inhibition [3] -1% | outcome [5] | outcome [6] | outcome [7] | outcome [8]
active: growth inhibition [1] 96% | growth inhibition [4] 97%

O=S(=O)(Nc1cccc(CCN2CCCCC2CCN2CCCC2)c1)c1ccc(-c2ccccc2)cc1 (configuration not stated)
inactive: growth inhibition [1] 5% | inhibition [2] 31% | inhibition [3] 0% | outcome [5] | outcome [6] | outcome [7] | outcome [8]
active: growth inhibition [4] 99%

Cc1ccc(-c2csc(C)n2)c(C)c1
inactive: growth inhibition [1] -3% | inhibition [2] 12% | inhibition [3] 3% | outcome [5] | outcome [6] | outcome [7] | outcome [8]
active: growth inhibition [4] 98%

OCCNc1nc(Nc2ccc(F)cc2)nc2ccccc12
inactive: inhibition [2] 10% | inhibition [3] 3% | outcome [5] | outcome [6] | outcome [7] | outcome [8]
active: growth inhibition [1] 73% | growth inhibition [4] 94%

Cc1cc(OCCCN2CCC(NS(=O)(=O)c3cc(Br)c(Cl)s3)CC2)c2ccccc2n1
inactive: growth inhibition [1] 39% | inhibition [2] 5% | inhibition [3] 3% | outcome [5] | outcome [6] | outcome [7] | outcome [8]
active: growth inhibition [4] 95%

Cc1ccc(NC(=O)c2ccc(CN3CCCN(CCC(C)C)CC3)cc2)cc1F
active: growth inhibition [4] 91%
inactive: growth inhibition [1] 31% | inhibition [2] 40% | inhibition [3] 1% | outcome [5] | outcome [6] | outcome [7] | outcome [8]
